Hits are enriched below; roughly 12% of the tested compounds scored in any of these assays.
JMJD2A Tudor: blocks the human JMJD2A Tudor domain | AlphaScreen JMJD2A-Tudor / H3K4me3 peptide binding | Potency, µM (top dose mostly 114 µM), usual class: inhibitors | hit rate 4.4% among 390,000 | AID 504339; also: nearly all actives have a fitted effect of over 50% in size
Target sequence (O75164 whole entry, looked up, the tested form may be a part): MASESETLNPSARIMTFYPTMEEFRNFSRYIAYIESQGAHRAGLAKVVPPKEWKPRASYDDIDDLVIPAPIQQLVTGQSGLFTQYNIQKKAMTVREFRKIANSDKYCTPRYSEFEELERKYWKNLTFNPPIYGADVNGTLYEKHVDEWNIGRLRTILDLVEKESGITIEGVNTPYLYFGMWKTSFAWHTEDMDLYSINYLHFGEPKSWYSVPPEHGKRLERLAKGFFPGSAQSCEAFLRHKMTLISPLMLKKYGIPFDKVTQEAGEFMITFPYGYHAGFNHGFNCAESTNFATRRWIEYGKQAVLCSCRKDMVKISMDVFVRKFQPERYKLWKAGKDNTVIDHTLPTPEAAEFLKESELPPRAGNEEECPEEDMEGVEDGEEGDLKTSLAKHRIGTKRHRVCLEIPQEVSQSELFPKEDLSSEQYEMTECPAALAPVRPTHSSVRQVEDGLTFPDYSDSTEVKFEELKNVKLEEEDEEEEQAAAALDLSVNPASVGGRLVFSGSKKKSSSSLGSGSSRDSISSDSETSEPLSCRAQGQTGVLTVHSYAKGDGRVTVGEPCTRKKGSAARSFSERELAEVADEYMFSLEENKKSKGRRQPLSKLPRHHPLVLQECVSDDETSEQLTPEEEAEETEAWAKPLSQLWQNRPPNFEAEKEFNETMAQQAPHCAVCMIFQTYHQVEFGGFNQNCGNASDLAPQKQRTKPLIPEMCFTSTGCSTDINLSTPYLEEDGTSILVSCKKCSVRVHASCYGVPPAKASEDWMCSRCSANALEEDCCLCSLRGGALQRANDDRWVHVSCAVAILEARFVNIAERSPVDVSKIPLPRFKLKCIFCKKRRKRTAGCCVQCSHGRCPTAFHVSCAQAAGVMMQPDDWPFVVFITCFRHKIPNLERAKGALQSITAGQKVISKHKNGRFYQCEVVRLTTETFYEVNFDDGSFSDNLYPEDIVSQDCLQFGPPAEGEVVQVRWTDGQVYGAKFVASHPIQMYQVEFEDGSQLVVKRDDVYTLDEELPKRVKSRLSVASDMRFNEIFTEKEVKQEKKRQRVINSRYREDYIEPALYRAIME
G9a inh: G9a (human) methyltransferase inhibition. G9a H3K9 monomethylation, AlphaScreen, 2 h. AID 504332. hit rate 8.8% among 350,000. Q96KQ7. Potency, µM (top dose mostly 102 µM), usual class: inhibitors; also: nearly all actives have a fitted effect of over 75% in size
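Compounds were preincubated with 20 nM G9a for 15 min, after which biotinylated H3K9 peptide (500 nM) and SAM (20 uM) started a 2 h room-temperature reaction. Monomethylated product was quantified by antibody-based AlphaScreen chemiluminescence.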
L3MBTL1 inh: L3MBTL1 (human) inhibition. AID 485360. Potency, µM (titrated, usually from 57.1 µM), usual class: inhibitors. AlphaScreen L3MBTL1–H3K9me1 peptide binding. hit rate 0.66% among 230,000; also: nearly all actives have a fitted effect of over 60% in size
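L3MBTL1 50 nM + b-AHA-H3(1-15)K9me1 75 nM, 30 min RT; compound added, 30 min RT; streptavidin donor/Ni-chelate acceptor beads 10 ug/mL each final, 30 min RT dark; AlphaScreen read.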
HP1b binding inh: HP1-beta chromodomain-methylated histone interaction inhibition | Potency, µM (doses to about 114 µM), most hits filed as inhibitors | AlphaScreen HP1-beta / biotin-H3K9me3 peptide binding | hit rate 0.56% among 390,000 | P83916; also: nearly all actives have a fitted effect of over 70% in size
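Compound inhibition of the preformed complex between 50 nM HP1-beta and 50 nM biotinylated H3K9me3 peptide was read by AlphaScreen. Buffer was PBS pH 7.4 with 0.01% Tween-20. Incubations ran 30 min at room temperature, with 10 ug/mL donor/acceptor beads.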
Sfp PPTase inh: inhibitors of Bacillus subtilis Sfp phosphopantetheinyl transferase; Q9F4F7; Potency, µM, hits mostly inhibitors; hit rate 3.5% among 310,000; Biochemical Sfp PPTase activity, qHTS;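 also: the enzyme is Sfp with the accession as filed and its product quenches rhodamine fluorescence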
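Reaction rates are the 30-min fluorescence difference (ex 525, em 598 nm) in wells containing 15 nM Sfp, 5 uM rhodamine-CoA and 12.5 uM BHQ-2-YbbR at pH 7.6 with 10 mM MgCl2.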
BAZ2B block: inhibitors of human BAZ2B bromodomain; Q9UIF8; AlphaScreen BAZ2B-H3K14Ac peptide displacement; Potency, µM (series often up to 114 µM), actives largely listed as inhibitors; hit rate 4.4% among 360,000; AID 504333; also: nearly all actives have a fitted effect of over 60% in size
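BAZ2B 50 nM plus b-H3(5-23)K14Ac 50 nM, PBS pH 7.4/0.01% Tween-20, 30 min RT; compound added (max 110 uM), 30 min RT; streptavidin donor/Ni-chelate acceptor beads 10 ug/mL final, 20 min dark; AlphaScreen read.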
Numbers stand for hits; . = inactive; ? = inconclusive; / = not tested or not shown; [ ] = dose if it differs, or a comment. Calls follow the shape of the dose curve; as a rule, active = well fitted curve in the direction sought with a large enough effect; inconclusive = small, poorly fitted or top-dose-only effect, or another doubt; inactive = no such curve, though single readings can be large; an effect the other way counts as inactive or inconclusive.

SMILES	JMJD2A Tudor	G9a inh	L3MBTL1 inh	HP1b binding inh	Sfp PPTase inh	BAZ2B block
O=C(COc1ccc(Br)cc1Cl)NC(=S)N1CCc2ccccc21	.	.	.	.	.	.
CCOc1ccc(Cn2c(CNS(=O)(=O)c3cccs3)nc3cccnc32)cc1	.	.	/	.	/	.
O=S(=O)(c1ccc2ncccc2c1)N1CCN(c2nc(-c3cccs3)nc3ccccc23)CC1	.	/	/	.	/	/
Cn1nnnc1SCc1nnc(-c2ccc(Cl)cc2)o1	.	.	.	.	.	.
Cc1cc(NCCN2CCOCC2)c2ccc3ccccc3c2n1	.	.[12.7 µM]	.	.	.	.
Cc1ccnc(SCC(=O)c2ccc(Br)s2)n1	.	17.8µM	.	.	79.4µM	.
COCCN(CCOC)C(=O)c1ccc(SCc2ccc(C)cc2)c([N+](=O)[O-])c1	.	56.2µM	/	.	.	?
COc1ccc(-c2nc3ccccc3o2)cc1NC(=O)COc1ccc(C(C)(C)C)cc1	.	.	/	.	/	.
O=C(N/N=C/c1ccc([N+](=O)[O-])o1)c1cc2c(ccc3ccccc32)o1	?	/	6.3µM	.	?	56µM
CCN(CC)C(=O)C1CCCN(Cc2ccc(N(C)C)cc2)C1 (stereo unspecified)	44.7µM	14.1µM	.	?	.	31.6µM
O=C(Nc1ccc(Nc2ccccc2)cc1)C1CC1	?	25µM	.	.	.	?
c1ccc2c(c1)CC/C2=N/Nc1nc2ccccc2[nH]1	.	.	.	.	35.5µM	?
NC(=O)c1ccsc1NC(=O)COc1ccccc1	50.1µM	.	.	?	.	.
CCOC(=O)C1=C(C)NC(C)=C(C(=O)OCC)C1c1cn(-c2ccccc2)nc1-c1ccco1	.[11.4 µM]	.[12.7 µM]	/	.	.	.
O=C(c1ccccc1)N1CCN(c2ccccc2)CC1	.	/	/	.	/	/
O=C(CCN1C(=O)C2C3CCC(C3)C2C1=O)OCC(=O)c1ccccc1 (stereo unspecified)	.	.	/	.	.	.
CCN(CC)CCCCn1c(-c2ccccc2)nc2c(N(CCOC)CCOC)nc(C)nc21	/	/	/	/	.	/
COc1cccc(-n2c(-c3ccc4[nH]c(C)c(C)c4c3)n[nH]c2=S)c1	?	/	.	.	?	?
O=C(O)C1CCCCC1C(=O)Nc1ccc(S(=O)(=O)N2CCCCCC2)cc1 (stereo unspecified)	.	.	/	?	.	.
CN(C)C1(CN=Cc2cc(Cl)cc([N+](=O)[O-])c2O)CCCCC1	40µM	?	/	?	.	45µM
COc1ccc(NC(=O)C2CCN(C(=O)c3sc4nc[nH]c(=O)c4c3C)CC2)cc1Cl	.	.	/	.	/	.
c1ccc(CNc2nc(N3CCN(Cc4ccccc4)CC3)nc3ccccc23)cc1	.	?	/	.	56µM	50µM
CCn1c(CSc2nc3ccccc3s2)n[nH]c1=S	11.2µM	2.82µM	/	.	.	.
CCOc1ccccc1N1CCN(S(=O)(=O)CC)CC1	.	39.8µM	.	.	.	.
O=C1Nc2ccccc2/C1=C\C(=O)c1ccccc1	?	25µM	/	.	?	.
SMILES	JMJD2A Tudor	G9a inh	L3MBTL1 inh	HP1b binding inh	Sfp PPTase inh	BAZ2B block
COc1ccc(CCNC(=O)CS(=O)(=O)c2cn(CC(=O)N3CCCC3)c3ccccc23)cc1OC	.	50.1µM	/	.	.	/
O=C(CCC1N=C2c3ccccc3N=C(SCc3ccccc3F)N2C1=O)NCc1ccccc1 (stereo unspecified)	.	.	/	.	/	.
NNC(=O)C(C(=O)OCc1ccccc1)c1ccccc1 (stereo unspecified)	.	/	/	/	/	/
Cc1ccc(C)c(N2CCN(C(=O)c3cc4ccc5cccnc5c4[nH]3)CC2)c1	?	.	/	.	/	.
CN(C)c1cncc(C(=O)O)c1	.	.	/	.	56.2µM	.
CCN(CC)CCN(C(=O)c1ccc(S(=O)(=O)N(C)C2CCCCC2)cc1)c1nc2ccc(OC)cc2s1	?	?	/	.	.	.
CC(=O)c1c(N=CN(C)C)nc(C)nc1-c1ccccc1	.	.	.	.	.	.
Cc1ccccc1NC(=S)NCCc1c[nH]c2ccccc12	.	.	.	.	.	?
CC1=CC(C)(C)Nc2ccc(OC(=O)C(C)N3C(=O)c4ccccc4C3=O)cc21 (stereo unspecified)	?	10µM	?	?	.	22.4µM
COc1cccc(CNC(=O)c2nn(-c3ccc(C)cc3)c(=O)c3c2c2ccccc2n3C)c1	.	.	/	.	/	/
S=C1NC2(CCCC2)Nc2ccccc21	.	11µM	.	.	.	?
Nc1nc(N)nc(-c2ccccn2)n1	50µM	.	?	.	.	20µM
